Measured potencies and affinities stand elsewhere. Active and inactive are the calls of the source. No rule for the calls is given here.
Assay: CCR5-tropic HIV-1 fusion blockers – cell-based, CCR5-tropic Env, dose response (AID 2279)
Settings: CCR5-tropic HIV-1 Env, reporter read-out; series mostly up to 50 µM; inhibition: at the top concentration

inhibition, inactive:
CC(C)c1ccc(OCC(=O)Nc2cccc(C(=O)Nc3ccccc3C(=O)O)c2)cc1 -1.84%
O=C(O)c1ccc(Cl)c(S(=O)(=O)Nc2ccccc2C(=O)Nc2ccc(Cl)cc2)c1 -12.6%
O=C(O)C(c1ccccc1)N1C(=O)/C(=C\c2ccc(O)c(O)c2)SC1=S (centres undefined) -7.75%
Cc1c(CC(=O)O)c(=O)oc2c(C)c3occ(-c4ccc(Br)cc4)c3cc12 31.7%
CC(c1ccccc1)N1C(=O)c2ccc(C(=O)Nc3ccc(Br)cc3C(=O)O)cc2C1=O (centres undefined) 1.67%
O=C(O)c1[nH]c2ccccc2c1C(c1cc(Br)ccc1O)c1c(C(=O)O)[nH]c2ccccc12 -15.4%
CCCCCOc1ccc(C2C(C(=O)c3ccc(C)o3)=C(O)C(=O)N2c2cc(C)on2)cc1 (centres undefined) 37.2%
COc1cc(/C=C2\C(=N)N3N=C(S(C)(=O)=O)SC3=NC2=O)ccc1OS(=O)(=O)c1ccccc1 9.44%
O=C(CCN1C(=O)/C(=C/c2cccs2)SC1=S)Nc1ccc(C(=O)O)c(O)c1 5.85%
CC(C)CS(=O)(=O)C1=NSC2=NC(=O)/C(=C\c3ccc(OC(=O)c4ccco4)cc3)C(=N)N21 -4.18%
CC1=NN(c2ccc(C(=O)O)cc2)C(=O)/C1=C\c1ccc(OC(=O)c2cccs2)cc1 9.07%
COc1ccc(C(=O)Nc2ccccc2C(=O)O)cc1NC(=O)C(c1ccccc1)c1ccccc1 32.5%
O=C(O)C1Nc2ccc(Br)cc2C2C=CCC12 (centres undefined) 5.92%
N=C1/C(=C\c2ccc(-c3cccc(C(=O)O)c3)o2)C(=O)N=C2SC=C(c3ccccc3)N12 16.1%
CSc1ccc(C(c2c(C(=O)O)[nH]c3ccccc23)c2c(C(=O)O)[nH]c3ccccc23)cc1 -22.7%
CCOc1cc(/C=C2\C(=N)N3N=C(S(C)(=O)=O)SC3=NC2=O)ccc1OCCOc1cccc(OC)c1 5.44%
O=C(O)CN1C(=O)/C(=C\c2cc(Br)ccc2OCc2ccc(Cl)cc2Cl)SC1=S -14.4%
O=C(O)c1ccc(-c2ccc(/C=c3/sc4nc5ccccc5n4c3=O)o2)cc1Cl 8.02%
Cc1ccc(Cl)cc1N1CCN(C(=O)Cc2c(C(=O)O)[nH]c3ccc(Cl)cc23)CC1 -12.9%
Cc1ccc(-c2nn(-c3ccccc3)cc2/C=C2\SC(=S)N(CC(=O)O)C2=O)cc1 -2.87% [at 25 µM]
CCCCCC(=O)Cc1cc(O)cc2c1C(=O)Oc1cc(O)c(C(=O)O)c(CCCCC)c1O2 28.4%
O=C(O)CN1C(=O)/C(=C\c2cc(Br)ccc2OCc2ccc(F)cc2)SC1=S 0.28%
CCc1nnc(NS(=O)(=O)c2ccc(NC(=S)NC(=O)/C=C/c3ccc(F)cc3)cc2)s1 -5%
CC(C)S(=O)(=O)C1=NSC2=NC(=O)/C(=C\c3ccc(-c4ccccc4)o3)C(=N)N21 20.1%
CCCOc1ccc(C(=O)NNC(=S)NC(=O)c2cc(-c3ccc(Cl)cc3)nc3ccccc23)cc1 -2.5%
O=C(O)c1[nH]c2ccccc2c1C(c1cc(Cl)cc([N+](=O)[O-])c1O)c1c(C(=O)O)[nH]c2ccccc12 -29.6%
Cc1cc(N2C(=O)C(O)=C(C(=O)c3cc4ccccc4o3)C2c2ccc(Cl)cc2)no1 (centres undefined) 32.2%
CCOc1cc(/C=C2/C(=N)N3C(=NC2=O)SN=C3S(C)(=O)=O)ccc1OS(=O)(=O)c1ccccc1 10.1%
O=C(CCN1C(=O)/C(=C/c2ccccc2Cl)SC1=S)Nc1ccccc1C(=O)O -4.11%
O=C(NN1C(=O)/C(=C/c2ccc(O)cc2)SC1=S)c1ccccc1O 21%
O=C(O)CN1C(=O)/C(=C\c2cc(Br)ccc2OCc2ccccc2F)SC1=S -3.94%
Cc1ccc(S(=O)(=O)Oc2ccc(/C=C3\C(=N)N4N=C(S(C)(=O)=O)SC4=NC3=O)cc2)cc1 -3.81%
N=C1/C(=C/c2ccc(-c3cccc(C(=O)O)c3)o2)C(=O)N=C2SC=C(c3ccccc3)N12 30.6%
O=C(O)CCN1C(=O)/C(=C\c2cccc(OCC(=O)Nc3ccc(Cl)cc3)c2)SC1=S 1.86%
